According to PubChem BioAssay AID1508600 (Functional Genomics Laboratory (NCATS/FGL), 2020):
Among all 53,000 sequences or so, about 3,700 (7%) were called active. Only a selection was taken, and actives are over-represented in it overall. A number with no mark means an inactive call.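 Rule for the calls: active = gene knockdowns whose robust z-score for IL-1 alpha signal is at least 2 or at most -2, so actives lie on both sides; inactive = the rest.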

Assay: Components of the Cytosolic LPS Sensing Pathway: Gene Identification via Genome-wide siRNA Screen;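 note: robust z of the log signal after scaling to non-targeting control siRNA wells of the plate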
Conditions: RAW264.7 macrophages, IL-1a HTRF, actives lie on both sides, screened at 100 nM (by protocol), cells primed 5 h with Pam3CSK4 first
Outline: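 Using IL-1a HTRF as read-out, the screen measured release from RAW264.7 cells after 48h siRNA knockdown (100 nM), 5 h Pam3CSK4 priming and 24 h cytosolic LipidA. Values were expressed relative to negative-control wells as robust z-scores.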

Which z-score does the source give for GCCAGUCCUUCAAGUGUAUTT against Jak2 here?
The z-score was 4.16 (active).

With GGUCUCCAUUUCUUUCUGCTT against Nmd3 as the sequence, how does the z-score read?
The z-score was -0.952.

With CGACUACCUGGAUAUCUACTT against Efna2 as the sequence, how does the z-score read?
The z-score was -0.292.

For GCUACAGGAUUUAUACAUGTT against Dhx29, which z-score is on record?
Its z-score is 0.865.

Which z-score does the source give for CGCAGAUAAUAUCUUUGUCTT against Olfr461 here?
The z-score was 0.389.

For GGACAGCUACCUCAUCCAUTT against Lpcat3, which z-score is on record?
Its z-score is 2.08 (active).

For GGAGGAUCUAUACCACGGUTT against Npffr2, which z-score is on record?
Its z-score is 0.565.

Which z-score does the source give for CCCAGGGUGUCAAUCUAAATT against Cby1 here?
The z-score was -0.381.

Which z-score does the source give for GGAAACCAGAAAAACUGAATT against Parg here?
The z-score was 0.653.

For CCUAUUGUAGCAAGUUACATT against H3c7, which z-score is on record?
The z-score was 1.15.

Which z-score does the source give for GGUGAAAUUGCUCAGAUAATT against Narf here?
Its z-score is 0.387.

For GGGCAACUUUGAUUAAUCATT against Hsd3b7, which z-score is on record?
Its z-score is 1.02.

Which z-score does the source give for CGUGAACUUUCAGAGCAGGTT against Rrp36 here?
Its z-score is 0.124.

With GCACUGAACUUUGUCGAUUTT against Fam122a as the sequence, how does the z-score read?
Its z-score is 0.325.

Which z-score does the source give for GGAACCAUGAAAUAAAUGUTT against Acad8 here?
The z-score was 0.684.

For GGCAAACAACUGAAUAAGGTT against Pbsn, which z-score is on record?
Its z-score is -0.611.

With GGUUACCUCCACCAGAUCATT against Avpi1 as the sequence, how does the z-score read?
Its z-score is -0.326.

Which z-score does the source give for GGACUUAAAACAGAAAGCATT against Haus1 here?
Its z-score is -2.79 (active).

With GCCUUUGAGGUUAUGAUCATT against Klk7 as the sequence, how does the z-score read?
The z-score was -1.09.

Which z-score does the source give for GGACUGUGAACAACUUUCGTT against Tcim here?
Its z-score is -1.07.

For GGAUUUGUGUCCAUCGUGCTT against Olfr66, which z-score is on record?
Its z-score is 0.00905.

Which z-score does the source give for GCAGGAAUUCUUGAAUUAUTT against Ly75 here?
The z-score was 2.66 (active).

Which z-score does the source give for GGAAGUGAGAUGUCACUGATT against Ssc5d here?
The z-score was 0.841.

Which z-score does the source give for GGGCCAUGGAUAAGAAAAATT against Psmc5 here?
The z-score was -2.61 (active).

Which z-score does the source give for GCUGAGGCAAUUUCAACUUTT against Ctla4 here?
The z-score was 0.169.

For GGAAUAUUUUGCUUGUGUGTT against Dnmt3a, which z-score is on record?
The z-score was -0.925.

Which z-score does the source give for CCUACGAGUUUUGCAUUUATT against Slc25a51 here?
The z-score was -2.46 (active).

With GGUCAAAACAUGUUGAAGGTT against B330016D10Rik as the sequence, how does the z-score read?
Its z-score is 0.15.

Which z-score does the source give for GGUAAAGACAAGAUUAAAGTT against Cyp39a1 here?
Its z-score is -0.308.

For GGCUACAAAGGAGUUCCUATT against Sgf29, which z-score is on record?
Its z-score is 0.516.

Which z-score does the source give for GCUCCUGUAGACAGGUUAGTT against Serac1 here?
The z-score was -1.39.

With GGUUUACAAGAGUUACAGUTT against Brpf1 as the sequence, how does the z-score read?
The z-score was 0.493.

Which z-score does the source give for GGAGCUCUCGAAGGAUUGUTT against Eda2r here?
Its z-score is -0.768.

Which z-score does the source give for CCAAAUUGCUGACUUAUUCTT against Ccna2 here?
The z-score was 0.794.

With GGUUUCUUAGAUUAGCUAGTT against Map3k12 as the sequence, how does the z-score read?
Its z-score is 0.445.

With CCCAAUGACAAUAAAGACCTT against Mmp25 as the sequence, how does the z-score read?
Its z-score is -0.936.

With GCCUCGAUUCACCAAGUGUTT against Ghr as the sequence, how does the z-score read?
Its z-score is -0.663.

Which z-score does the source give for “GAGUUGUACUCUUCACUAUTT against Olfr497” here?
The z-score was -2.6 (active).

Which z-score does the source give for GCAAAGUACCCACCUUUGUTT against Pitpna here?
The z-score was 2.06 (active).

Which z-score does the source give for GGGAGCAAACGAGAAGAUATT against Gjd2 here?
Its z-score is 4.09 (active).

Which z-score does the source give for GGACUGUGGAUAACCUGCUTT against Hspb2 here?
The z-score was -2.55 (active).

For GGCUGUCAUGCAUUAUAUGTT against Tfeb, which z-score is on record?
Its z-score is -0.535.

With GGAUGUAAGGCCUUUUUUATT against Esr2 as the sequence, how does the z-score read?
The z-score was 0.676.

Which z-score does the source give for GCCCGGUAAAGGUAUCCAUTT against Trp53bp1 here?
The z-score was 0.384.

For GGGCAUAGUGACCAGGUUATT against Fgf14, which z-score is on record?
Its z-score is 2.67 (active).

For GGGCAAACUCUAUAAUCAGTT against BC023105, which z-score is on record?
Its z-score is 0.337.

With GGACUUCACAAGACUUCAATT against Nfam1 as the sequence, how does the z-score read?
The z-score was 2.06 (active).

With CGGUCUUUAUACACAUAUATT against Wnt7a as the sequence, how does the z-score read?
Its z-score is -0.0297.

With GGCACAAAAGAAGAUCCUGTT against Tnfaip8 as the sequence, how does the z-score read?
Its z-score is -1.53.

With GGAGGACCCUAUGUCUAAUTT against Adora1 as the sequence, how does the z-score read?
Its z-score is 4.6 (active).

Which z-score does the source give for GGGUUUGUUAAGUCCUGUGTT against Gsdmc here?
Its z-score is -2.09 (active).

Which z-score does the source give for GGAGGAACCUAAUUGAAUGTT against Cmbl here?
The z-score was 0.183.

With GGCAAGCUGUAAAAGAUGCTT against Noc3l as the sequence, how does the z-score read?
The z-score was 3.32 (active).

With GGCCUUGCACUUCAGUUUCTT against Mfsd4b1 as the sequence, how does the z-score read?
The z-score was -0.436.

For CCUAUAACUCCAAGGAUACTT against Lexm, which z-score is on record?
The z-score was 0.628.

With “GCAAUCUGUUUAGAGAGAGTT against Slc10a5” as the sequence, how does the z-score read?
The z-score was -1.16.

Which z-score does the source give for GGAGCUAAACCAAUGGCAATT against Txndc15 here?
The z-score was 0.479.

For GGCAGAGCCUGGAUUUAUCTT against 2610524H06Rik, which z-score is on record?
The z-score was -0.582.

With GGUAUUUAGUAAACACCCATT against Edar as the sequence, how does the z-score read?
The z-score was 0.413.

For GCAUGUUUGGAUUGCUAUUTT against Olfr653, which z-score is on record?
Its z-score is 0.999.

Which z-score does the source give for CGUGAAUCACUAUACAUAATT against A630052C17Rik here?
The z-score was -1.39.

Which z-score does the source give for GGAACUCUGUGGGUGAGAATT against Dock8 here?
Its z-score is -1.46.

With GCUGGAUAGCUAAAAUGAUTT against Gimap5 as the sequence, how does the z-score read?
Its z-score is -0.0294.

For GGUGAACGAUGUCAACUUUTT against Dvl1, which z-score is on record?
The z-score was -0.545.

With GGAGCAUCACUCUUAACAUTT against Krt71 as the sequence, how does the z-score read?
The z-score was 1.58.

For CGUAACUGAGUCAAUUAGUTT against Intu, which z-score is on record?
Its z-score is 0.128.

Which z-score does the source give for CGAAUCCUUAGUUGAAGAATT against Fastkd1 here?
The z-score was 1.18.

For CCGAAGACUAGCUAAUUUUTT against Sult1c1, which z-score is on record?
The z-score was 1.17.

For GCAAAGCCCUAUUCCUAAUTT against Vmn2r42, which z-score is on record?
Its z-score is 1.21.

With GCUAUGAAAGAGGGAAGCUTT against Cyp2c54 as the sequence, how does the z-score read?
Its z-score is 0.164.

With GGAUACAAAUGAAAGCUUATT against Zfp354b as the sequence, how does the z-score read?
The z-score was -0.307.

For “GAGCCAAAUCAGGAACAGCTT against Trim29”, which z-score is on record?
Its z-score is 1.4.

Which z-score does the source give for GGGUGUGGCUGACUUUGAUTT against Otof here?
The z-score was -0.429.

For GGUGUUGUUUCGAAUUAUUTT against Xrn1, which z-score is on record?
The z-score was 0.44.

For GGAUUCGCCUUUUCUACCGTT against Hoxb2, which z-score is on record?
Its z-score is 0.929.

With GGAUAUUCAUGUUUCAUUGTT against Vipr2 as the sequence, how does the z-score read?
Its z-score is 0.836.

Which z-score does the source give for GGCCAUACACCUGUGACAUTT against Osr2 here?
The z-score was 1.37.

Which z-score does the source give for CCCAUUUCACUUCAGUUUGTT against Osbp2 here?
Its z-score is -0.253.

With GCUGGAUACUAAUUGCUUATT against Parva as the sequence, how does the z-score read?
The z-score was 1.27.

With CCUCAUGCAGUUAAAUAUGTT against Kera as the sequence, how does the z-score read?
Its z-score is -1.56.

With GGUAUUGGGUUCCAUUAUATT against Mcmdc2 as the sequence, how does the z-score read?
The z-score was -0.197.

Which z-score does the source give for CCCAGGCACUUGUUUACAGTT against Stim2 here?
Its z-score is -0.454.

For GGUGAGCAAGAACAAAAAGTT against Chil6, which z-score is on record?
The z-score was -0.71.

For GCGUAACUACUACAUGAAUTT against Ano9, which z-score is on record?
The z-score was -2.33 (active).

Which z-score does the source give for GGUGAUGCCUUAUUUUGAATT against Ap5s1 here?
The z-score was -1.1.

With GGAGGAAAUGAUCACAGCUTT against Ccl20 as the sequence, how does the z-score read?
Its z-score is -2.31 (active).

With GGCACUUCACAGACUUAGUTT against Selp as the sequence, how does the z-score read?
Its z-score is -0.682.

For GCAUCUACUAUCCAAGUGATT against Alox8, which z-score is on record?
The z-score was 2 (active).

With CGUACUCCAACAACACUUUTT against Pdzd8 as the sequence, how does the z-score read?
Its z-score is -0.503.

Which z-score does the source give for GGAAGUAGAGCUUCAAAUGTT against Cdkl2 here?
The z-score was 2.8 (active).

Which z-score does the source give for GGAGAAGAAGCUGGACCAGTT against Atp5o here?
The z-score was 0.348.

For GGAUCUAUGGGUAUCCUGCTT against Adam1a, which z-score is on record?
Its z-score is -1.8.

For GCUAAUACGAUUUACUUUGTT against Cntn6, which z-score is on record?
The z-score was 0.586.

For UAUUUCUCCCUUGCUGGUATT against Gm5168, which z-score is on record?
The z-score was 1.18.

For GGUGUAGAAUAGGACAAAUTT against Ntsr2, which z-score is on record?
The z-score was 0.43.

For “GGCCGUUAUGUUUUACAAGTT against Dnajc19”, which z-score is on record?
The z-score was 0.00748.

For GGAAAAAUGGGAGUUUGAATT against Ccdc83, which z-score is on record?
The z-score was -0.291.

With GCAAUAGCAUACCUACCAUTT against Desi2 as the sequence, how does the z-score read?
Its z-score is -0.228.

With AACACGGCUCUAGCCAAUCTT against Ypel4 as the sequence, how does the z-score read?
The z-score was -1.25.

For CGAGAAGAACUGUGUAAAGTT against Vldlr, which z-score is on record?
The z-score was -0.184.

With GGGAAUAUGUCUUGUGAUATT against Ddo as the sequence, how does the z-score read?
The z-score was 0.141.

Which z-score does the source give for GGAGGACGUGAACUUUGACTT against Stk32c here?
Its z-score is 0.648.

Which z-score does the source give for GGACUCAAAUGUGAUGCAUTT against Prkcq here?
Its z-score is -0.718.

For CGUACAUCGUCGAGAUUUUTT against Rims1, which z-score is on record?
Its z-score is 0.839.

With GCAGAGAGAUACAUUAAAGTT against Adam10 as the sequence, how does the z-score read?
Its z-score is 1.16.

Which z-score does the source give for GGGAGGAGAAAAAUAUUCUTT against Olfr1094 here?
The z-score was -1.5.

For CCAGUUGUGCAAUCAACAATT against Fam98c, which z-score is on record?
Its z-score is -0.367.

For GCUGAUCAGAGACCAUUACTT against Cmss1, which z-score is on record?
Its z-score is -2.26 (active).
